Compounds with a hit are over-represented: about 27% of the library has one in this group of screens.
CYP2C19 activ = activators of human cytochrome P450 2C19; P33261; recombinant CYP2C19, luciferin-H EGE luminescence; hits give high values; 0 = fully inhibited enzyme, 1 = untreated enzyme; activation factor at 5 µM; 96,000 tested, under 10 active; AID 1025;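 active = activation factor of at least 2 at 5 µM in the primary screen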
Target sequence (P33261 whole entry, looked up): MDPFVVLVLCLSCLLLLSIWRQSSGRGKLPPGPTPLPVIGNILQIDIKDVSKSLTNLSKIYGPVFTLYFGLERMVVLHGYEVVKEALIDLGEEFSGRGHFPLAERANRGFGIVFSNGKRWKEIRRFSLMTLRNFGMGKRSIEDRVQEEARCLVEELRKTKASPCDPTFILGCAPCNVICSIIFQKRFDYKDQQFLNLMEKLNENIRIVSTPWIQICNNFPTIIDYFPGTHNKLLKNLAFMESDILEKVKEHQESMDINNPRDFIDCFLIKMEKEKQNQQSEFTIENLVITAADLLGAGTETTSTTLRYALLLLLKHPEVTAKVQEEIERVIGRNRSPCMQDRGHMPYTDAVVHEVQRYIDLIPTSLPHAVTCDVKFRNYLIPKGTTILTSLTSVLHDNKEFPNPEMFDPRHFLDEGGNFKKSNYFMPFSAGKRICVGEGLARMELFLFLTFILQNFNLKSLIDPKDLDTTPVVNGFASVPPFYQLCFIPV
CYP2C19 inh = human CYP2C19 inhibition; P33261; CYP2C19 Supersomes, luciferin-H EGE luminescence, 30 min; inhibition, % at 5 µM; 96,000 tested, 21% active;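 active = CYP2C19 inhibition above a set limit at 5 µM in the primary screen, cut at about 50% in these data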
CYP2C9 inhib = human CYP2C9 inhibition; CYP2C9 Supersomes, luciferin-H conversion, luminescence; inhibition, % at 5 µM; 96,000 tested, 20% active; AID 777;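 active = blocking of liver enzyme CYP2C9 beyond about 50% at 5 µM, limit read from the data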
CYP2C9 activ = activators of human CYP2C9. P11712. activation factor at 5 µM. 96,000 tested, 1.4% active. recombinant CYP2C9, luciferin-H conversion, luminescence; hits give high values; factor 1 = untreated enzyme, 0 = blocked;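 active = activation factor of 2 or more for CYP2C9 at a 5 µM dose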
EphB4 antag = EphB4-ephrin-B2 interaction antagonism. P54760. EphB4 LBD / TNYL-RAW-Alexa532 peptide, fluorescence polarization. inhibition, % at 7 µM. 97,000 tested, 0.15% active;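 active = inhibition above the screen-wide mean inhibition plus 3 SD, cut at about 15% in these data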
A number is an active result; – = inactive; · = no result shown.

SMILES	CYP2C19 activ	CYP2C19 inh	CYP2C9 inhib	CYP2C9 activ	EphB4 antag
CCc1ccc(NC(=O)c2cnn3ccccc23)cc1	–	–	–	–	–
CS(=O)(=O)N(CC(=O)NCCSC1CCCCC1)c1ccc2c(c1)OCO2	–	70	56	–	–
CCCOC(=O)CC1C(=O)NCCN1Cc1ccccc1C (configuration not stated)	·	·	·	·	–
COC(=O)CSc1nc2ccccc2nc1SCC(=O)OC	–	54.3	–	–	–
CCOC(=O)C1CCCN(Cc2ccccc2C)C1 (configuration not stated)	–	88	–	–	·
O=C(CSc1nnnn1-c1ccccc1)N1CCN(C(=O)c2ccco2)CC1	–	–	64.8	–	–
CC1Cc2ccccc2N1C(=O)CSc1ccccc1 (configuration not stated)	–	96	–	–	–
COc1ccccc1N1CCN(C(=O)CSc2nnc(NC(=O)C3CC3)s2)CC1	–	–	81.6	–	–
Cc1cc2cc(C=O)c(Cl)nc2cc1C	–	–	–	–	–
COc1ccc(-n2c(COc3ccc(Cl)cc3)nnc2SCc2ccc(C#N)cc2)cc1	–	–	–	–	–
Cc1ccccc1C(=O)Nc1nncs1	–	–	–	–	–
NC(=O)c1oc2ccccc2c1NC(=O)c1ccccc1	–	–	–	3.8	–
CCCNc1nc2c(c(=O)n(C)c(=O)n2C)n1CCc1ccccc1	–	–	–	–	–
Cc1cc(NC(=O)CCC2CCCC2)no1	–	59	–	–	–
N#Cc1ccc(-c2ccccc2)nc1SCC(=O)c1cccc(Cl)c1	–	–	63	–	–
Cc1nc(S(=O)(=O)N(C)Cc2ccccc2)c(C#N)c(C)c1Cl	–	–	–	–	–
O=S(=O)(NCc1ccc(F)cc1)c1ccc2c(c1)OCCO2	–	60	–	2	–
COc1ccc(-c2cnc(SCC(=O)Nc3cc(C)on3)n2Cc2ccco2)cc1	–	61	88	–	–
O=C(Nc1ccccc1N1CCOCC1)C1Cc2ccccc2CN1C(=O)c1ccco1 (configuration not stated)	–	51	67	–	–
COc1ccc(OC)c(CCNC(=O)CS(=O)(=O)Cc2nc(-c3ccc(C)cc3)oc2C)c1	–	53.7	66.0	–	–
COc1ccccc1Nc1nc(-c2sc(NC(=O)CC(C)C)nc2C)cs1	–	–	54.0	–	–
CC1CCCN(C(=O)c2ccc3c(c2NCCO)C(=O)c2ccccc2C3=O)C1 (configuration not stated)	–	59	–	–	–
Cc1ccc(NC(=O)COC(=O)CCc2c[nH]c(=O)[nH]2)cc1	–	–	–	–	–
CCOC(=O)c1nnn(CC(=O)Nc2cccc(Cl)c2C)c1C(=O)OCC	–	93.6	67.2	–	–
COc1ccc(/C=C2\CCCC(C(=O)C(F)(F)F)=C2O)cc1	–	–	82	–	–
SMILES	CYP2C19 activ	CYP2C19 inh	CYP2C9 inhib	CYP2C9 activ	EphB4 antag
N=C1C(c2nc3ccccc3s2)=C(O)CN1CCCO	–	–	–	–	–
CS(=O)(=O)N(CC(=O)N1CCN(c2ccccc2)CC1)c1cccc(Br)c1	–	64	–	2.8	–
CCOC(=O)c1oc2ccc(S(=O)(=O)n3nc(-c4ccc(Cl)cc4)cc3N)cc2c1C	–	–	98.7	–	–
CCOc1cc(C)c(Cl)cc1S(=O)(=O)N1CCCC1	–	–	–	–	–
Cc1ccc(C2CC2C(=O)NNC(=S)Nc2cccc(C)c2)cc1 (configuration not stated)	·	·	·	·	–
N#CC1=C(N)SC(N)=C(C#N)C1c1ccc(C(F)(F)F)cc1	–	–	–	–	–
CC1(C)SC(=S)N(/N=C/c2ccc(O)cc2)C1N(O)C(=O)Nc1ccc([N+](=O)[O-])cc1 (configuration not stated)	–	–	66	–	–
CCOc1ccc(S(=O)(=O)Nc2ccc3c(c2)OCO3)c2cccnc12	–	82	–	–	–
Cc1c(C#N)c2ncn(Cc3ccccc3)c(=O)c2n1-c1ccccc1	–	–	63.0	–	–
CC1CN(C(=O)c2nn(C)cc2[N+](=O)[O-])CC(C)O1 (configuration not stated)	–	–	–	–	–
Cc1ccc(CNCc2ccccc2Cl)cc1	–	99.0	–	–	–
CC(=O)c1cccc(NC(=O)N2CCN(S(C)(=O)=O)CC2)c1	–	–	–	–	–
COc1cc(C(=O)Oc2ccccc2)ccc1OCc1c(C)noc1C	–	–	–	–	–
Cc1cc(=O)oc2c(C(=O)/C=C/c3ccccc3)c(O)ccc12	–	–	–	–	–
COc1cc(NC(=O)c2ccco2)ccc1NC(=O)c1ccccc1Cl	–	51.2	71.6	–	–
CCCNC(=O)N(C)c1nncnc1C(=O)NC	–	–	–	–	–
CCCCNC(=O)c1ccc2c(c1)N(CC)C(=O)CS2	–	–	–	–	–
CCC(Sc1nc2cc3c(cc2c(=O)n1Cc1ccco1)OCO3)C(=O)Nc1cccc(OC)c1 (configuration not stated)	–	–	60.0	–	–
CCc1ccccc1NC1=NCC(=O)N1C1CCCCC1	–	55.8	52.6	–	·
COc1ccc(CNC(=O)c2cccc(N(C)C)c2)cc1	–	–	–	–	–
Cc1ccccc1Cn1c(=O)c2c(nc3n2CCCN3Cc2ccccc2)n(C)c1=O	·	·	·	·	–
O=C(c1ccc(N2CN(C(=O)c3ccco3)c3nc4ccccc4nc32)cc1)N1CCOCC1	–	–	–	–	–
C=CCNc1ncnc2c1[nH]c1ccc(C)cc12	–	–	56	–	–
CCOC(=O)C1=C(O)/C(=C/c2ccc(CNC(=O)C(=O)Nc3ccc(C)cc3)o2)N=C1C	–	66	90	–	–
C/C(=N/NC(=O)c1cccs1)c1ccc(NC(=O)COc2ccc(Cl)cc2Cl)cc1	–	–	–	–	–
SMILES	CYP2C19 activ	CYP2C19 inh	CYP2C9 inhib	CYP2C9 activ	EphB4 antag
COc1cnc(SCc2ccc(Cl)cc2)nc1Cl	–	–	–	–	–
Cc1cc(=O)[nH]c(SCC(=O)NCc2ccco2)n1	·	·	·	·	–
COc1ccc(-n2c(COc3cccc(C)c3)nnc2SCC(=O)NCc2ccco2)cc1	–	–	–	–	–
O=C(CSc1nnnn1-c1ccc(F)cc1)Nc1ccc(N2CCOCC2)c(Cl)c1	–	–	–	–	–
COc1cccc(C(=O)Nc2cc(C(F)(F)F)ccc2Cl)c1	–	–	–	2.7	–
Cn1c(=O)[nH]c(=O)c2c1nc(Br)n2CCCO	–	–	–	–	–

From PubChem BioAssay
